In PMC7862700, “An all-to-all approach to the identification of sequence-specific readers for epigenetic DNA modifications on cytosine” one finds binding signal data, which are given here for one sequence.

What all share (test): DAPPL (digital affinity profiling via proximity ligation, sequencing); 10 mM Tris-HCl pH 7.5, 50 mM NaCl, 1 mM DTT, 4% glycerol, room temperature, 30 min; GST-TFs on glutathione beads, 16-mer random dsDNA library, 0.1% formaldehyde crosslink after washing; high values mean tight binding
The target in test [1] is T1, FLI1 (Homo sapiens, UniProt Q01543 1-452).
T1 sequence: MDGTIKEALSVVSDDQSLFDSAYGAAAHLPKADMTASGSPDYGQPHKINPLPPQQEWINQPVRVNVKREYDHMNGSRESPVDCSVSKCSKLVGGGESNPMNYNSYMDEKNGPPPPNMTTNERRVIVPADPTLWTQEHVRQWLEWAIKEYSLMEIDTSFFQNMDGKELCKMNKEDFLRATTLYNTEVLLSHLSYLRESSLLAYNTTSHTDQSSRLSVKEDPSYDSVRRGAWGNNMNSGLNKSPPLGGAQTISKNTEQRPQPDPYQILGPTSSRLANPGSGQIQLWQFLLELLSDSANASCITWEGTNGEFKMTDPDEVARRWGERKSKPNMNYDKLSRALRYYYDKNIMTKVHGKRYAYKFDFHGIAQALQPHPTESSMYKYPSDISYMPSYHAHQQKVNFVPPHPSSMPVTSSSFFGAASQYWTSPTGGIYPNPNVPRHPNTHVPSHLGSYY
Particulars: protein: recombinant; tags: N-terminal GST; dsDNA, one strand shown. In a few lines: (§1)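 In yeast, human transcription factors were expressed with a GST fusion, then pulled down on glutathione beads and given DNA barcodes. Pooled with a tag-only sample, they were exposed to 200 nmole of a 16-mer random double-stranded DNA library (Tris/NaCl/DTT/glycerol buffer, room temperature, 30 min), washed, crosslinked with 0.1% formaldehyde, proximity-ligated using BsaI/T4 ligase for 1 h at 37 °C, PCR-amplified and read on an Illumina NextSeq500. Each hexamer's frequency of reads for a factor, divided by the matching frequency for the tag-only sample, gives the binding signal.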

Test [2] addresses T2, ELK1 (Homo sapiens, UniProt P19419 1-428).
T2 sequence: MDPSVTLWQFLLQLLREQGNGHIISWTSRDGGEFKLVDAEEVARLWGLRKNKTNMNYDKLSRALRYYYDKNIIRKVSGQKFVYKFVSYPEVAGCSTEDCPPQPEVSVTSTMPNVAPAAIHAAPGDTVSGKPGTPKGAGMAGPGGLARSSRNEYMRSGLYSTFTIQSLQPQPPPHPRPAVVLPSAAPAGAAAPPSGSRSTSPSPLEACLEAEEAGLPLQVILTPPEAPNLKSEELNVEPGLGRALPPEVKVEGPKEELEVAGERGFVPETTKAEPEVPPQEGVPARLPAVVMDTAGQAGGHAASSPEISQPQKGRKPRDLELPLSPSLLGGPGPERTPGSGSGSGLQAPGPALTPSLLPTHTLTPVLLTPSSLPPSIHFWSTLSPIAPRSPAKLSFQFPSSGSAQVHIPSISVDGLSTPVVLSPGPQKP
Particulars: protein: recombinant; tags: N-terminal GST; dsDNA, one strand shown. In a few lines:
as §1

The target of test [3] is T3, GABPA (Homo sapiens, UniProt Q06546 1-454).
T3 sequence: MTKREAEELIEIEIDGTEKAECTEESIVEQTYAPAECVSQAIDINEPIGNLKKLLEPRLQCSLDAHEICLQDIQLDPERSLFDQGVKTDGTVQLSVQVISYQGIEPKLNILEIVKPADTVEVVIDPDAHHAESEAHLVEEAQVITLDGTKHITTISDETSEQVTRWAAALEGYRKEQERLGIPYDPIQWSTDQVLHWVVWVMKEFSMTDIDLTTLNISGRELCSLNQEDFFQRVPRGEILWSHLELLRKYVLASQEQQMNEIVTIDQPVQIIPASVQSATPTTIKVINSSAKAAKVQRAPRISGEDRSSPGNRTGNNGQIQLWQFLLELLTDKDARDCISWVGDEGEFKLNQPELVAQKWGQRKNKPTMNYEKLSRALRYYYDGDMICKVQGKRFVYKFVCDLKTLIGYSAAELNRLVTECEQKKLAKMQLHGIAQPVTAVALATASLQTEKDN
Particulars: protein: recombinant; tags: N-terminal GST; dsDNA, one strand shown. An outline of the steps: as §1

In test [4] the target is T4, ERG (Homo sapiens, UniProt P11308 1-479).
T4 sequence: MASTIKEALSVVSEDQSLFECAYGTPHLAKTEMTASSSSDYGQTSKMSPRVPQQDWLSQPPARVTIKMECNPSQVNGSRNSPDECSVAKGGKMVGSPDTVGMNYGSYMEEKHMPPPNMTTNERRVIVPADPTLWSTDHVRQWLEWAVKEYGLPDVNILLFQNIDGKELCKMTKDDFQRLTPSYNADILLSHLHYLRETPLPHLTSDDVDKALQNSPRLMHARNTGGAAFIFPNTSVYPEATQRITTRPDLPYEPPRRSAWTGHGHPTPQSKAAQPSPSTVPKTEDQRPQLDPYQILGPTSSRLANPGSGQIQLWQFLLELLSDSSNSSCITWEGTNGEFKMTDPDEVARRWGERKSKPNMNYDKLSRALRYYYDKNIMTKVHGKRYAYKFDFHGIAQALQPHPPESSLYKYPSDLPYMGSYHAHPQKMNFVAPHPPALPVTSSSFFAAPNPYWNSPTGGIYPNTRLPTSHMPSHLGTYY
The settings on record: protein: recombinant; tags: N-terminal GST; dsDNA, one strand shown. In a few lines: as §1

Test [5] concerns the target ELF1 (Homo sapiens, UniProt P32519 1-619). The settings on record: protein: recombinant; tags: N-terminal GST; dsDNA, one strand shown. In a few lines:
as §1

Test [6] addresses T5, EHF (Homo sapiens, UniProt Q9NZC4 1-300).
T5 sequence: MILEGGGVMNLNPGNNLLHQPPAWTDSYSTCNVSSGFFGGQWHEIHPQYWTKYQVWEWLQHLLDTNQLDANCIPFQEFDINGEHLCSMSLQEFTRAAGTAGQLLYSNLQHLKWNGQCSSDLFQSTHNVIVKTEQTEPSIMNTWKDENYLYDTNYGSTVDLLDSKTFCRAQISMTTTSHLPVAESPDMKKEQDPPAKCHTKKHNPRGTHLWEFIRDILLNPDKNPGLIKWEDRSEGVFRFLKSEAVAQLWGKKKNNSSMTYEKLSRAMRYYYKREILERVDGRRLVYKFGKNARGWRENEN
Particulars: protein: recombinant; tags: N-terminal GST; dsDNA, one strand shown. An outline of the steps:
as §1

The target in test [7] is SPI1 (Homo sapiens, UniProt P17947 1-270). The settings on record: protein: recombinant; tags: N-terminal GST; dsDNA, one strand shown. In a few lines: as §1
The target in test [8] is SPIB (Homo sapiens, UniProt Q01892 1-262). Particulars: protein: recombinant; tags: N-terminal GST; dsDNA, one strand shown. An outline of the steps:
as §1

Test [9] addresses T6, ELK3 (Homo sapiens, UniProt P41970 1-407).
T6 sequence: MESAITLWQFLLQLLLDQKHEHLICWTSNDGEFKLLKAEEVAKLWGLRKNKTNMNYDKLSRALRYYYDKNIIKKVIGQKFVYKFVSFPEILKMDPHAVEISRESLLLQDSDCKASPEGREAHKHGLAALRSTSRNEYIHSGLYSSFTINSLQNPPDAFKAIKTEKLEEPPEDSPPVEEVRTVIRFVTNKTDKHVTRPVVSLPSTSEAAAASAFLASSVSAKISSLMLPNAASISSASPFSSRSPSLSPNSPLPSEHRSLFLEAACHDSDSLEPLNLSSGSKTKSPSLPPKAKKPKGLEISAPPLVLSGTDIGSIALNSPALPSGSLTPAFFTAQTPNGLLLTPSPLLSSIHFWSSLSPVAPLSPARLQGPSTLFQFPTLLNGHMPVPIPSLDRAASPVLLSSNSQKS
The settings on record: protein: recombinant; tags: N-terminal GST; dsDNA, one strand shown. An outline of the steps: as §1

For test [10], the target named is T7, FEV (Homo sapiens, UniProt Q99581 1-238).
T7 sequence: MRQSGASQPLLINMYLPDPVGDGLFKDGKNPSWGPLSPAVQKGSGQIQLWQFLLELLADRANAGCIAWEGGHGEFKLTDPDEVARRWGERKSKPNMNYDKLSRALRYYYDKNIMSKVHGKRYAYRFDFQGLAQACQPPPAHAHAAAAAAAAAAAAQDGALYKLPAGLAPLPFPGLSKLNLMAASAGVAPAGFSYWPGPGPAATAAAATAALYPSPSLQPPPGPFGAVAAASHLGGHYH
The settings on record: protein: recombinant; tags: N-terminal GST; dsDNA, one strand shown. An outline of the steps: as §1

Test [11] concerns the target ETV5 (Homo sapiens, UniProt P41161 1-510). The settings on record: protein: recombinant; tags: N-terminal GST; dsDNA, one strand shown. In a few lines: as §1
The target of test [12] is HSF1 (Homo sapiens, UniProt Q00613 1-529). The settings on record: protein: recombinant; tags: N-terminal GST; chain copies: 3; dsDNA, one strand shown. An outline of the steps: as §1
The target in test [13] is T8, SPIC (Homo sapiens, UniProt Q8N5J4 1-248).
T8 sequence: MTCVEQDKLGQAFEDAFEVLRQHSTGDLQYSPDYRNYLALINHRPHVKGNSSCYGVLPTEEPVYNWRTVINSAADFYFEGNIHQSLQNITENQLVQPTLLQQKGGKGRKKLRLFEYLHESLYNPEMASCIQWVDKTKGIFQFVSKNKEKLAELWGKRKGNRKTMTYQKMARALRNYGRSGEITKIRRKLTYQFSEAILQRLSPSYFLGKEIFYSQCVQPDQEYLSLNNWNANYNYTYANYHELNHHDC
Particulars: protein: recombinant; tags: N-terminal GST; dsDNA, one strand shown. In a few lines:
as §1

In test [14] the target is ELF4 (Homo sapiens, UniProt Q99607 1-663). The settings on record: protein: recombinant; tags: N-terminal GST; dsDNA, one strand shown. In a few lines:
as §1

In test [15] the target is T9, ELK4 (Homo sapiens, UniProt P28324-2 1-405).
T9 sequence: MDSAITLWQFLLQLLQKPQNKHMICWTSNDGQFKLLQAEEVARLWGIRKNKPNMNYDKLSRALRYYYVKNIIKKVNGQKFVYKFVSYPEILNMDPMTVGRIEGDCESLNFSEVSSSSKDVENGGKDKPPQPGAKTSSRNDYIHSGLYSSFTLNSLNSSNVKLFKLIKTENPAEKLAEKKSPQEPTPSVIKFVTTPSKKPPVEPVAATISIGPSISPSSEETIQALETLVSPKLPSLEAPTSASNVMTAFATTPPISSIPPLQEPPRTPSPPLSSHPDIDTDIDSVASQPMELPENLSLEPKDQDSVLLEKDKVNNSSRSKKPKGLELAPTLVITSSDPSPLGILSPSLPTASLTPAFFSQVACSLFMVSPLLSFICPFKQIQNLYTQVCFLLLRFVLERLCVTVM
The settings on record: protein: recombinant; tags: N-terminal GST; dsDNA, one strand shown. In a few lines: as §1

The target of test [16] is T10, ETV2 (Homo sapiens, UniProt O00321 1-342).
T10 sequence: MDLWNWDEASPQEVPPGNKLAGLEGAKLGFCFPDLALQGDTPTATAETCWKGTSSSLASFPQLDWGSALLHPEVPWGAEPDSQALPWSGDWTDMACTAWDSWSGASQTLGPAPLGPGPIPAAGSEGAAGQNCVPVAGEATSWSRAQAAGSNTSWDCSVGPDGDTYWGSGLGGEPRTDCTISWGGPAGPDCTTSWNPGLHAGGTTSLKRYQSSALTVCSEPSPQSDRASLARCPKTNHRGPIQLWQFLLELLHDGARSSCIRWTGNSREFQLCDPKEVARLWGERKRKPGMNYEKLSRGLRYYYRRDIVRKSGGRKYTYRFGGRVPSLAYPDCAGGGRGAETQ
Particulars: protein: recombinant; tags: N-terminal GST; dsDNA, one strand shown. In a few lines: as §1

The target of test [17] is T11, ELF3 (Homo sapiens, UniProt P78545 1-371).
T11 sequence: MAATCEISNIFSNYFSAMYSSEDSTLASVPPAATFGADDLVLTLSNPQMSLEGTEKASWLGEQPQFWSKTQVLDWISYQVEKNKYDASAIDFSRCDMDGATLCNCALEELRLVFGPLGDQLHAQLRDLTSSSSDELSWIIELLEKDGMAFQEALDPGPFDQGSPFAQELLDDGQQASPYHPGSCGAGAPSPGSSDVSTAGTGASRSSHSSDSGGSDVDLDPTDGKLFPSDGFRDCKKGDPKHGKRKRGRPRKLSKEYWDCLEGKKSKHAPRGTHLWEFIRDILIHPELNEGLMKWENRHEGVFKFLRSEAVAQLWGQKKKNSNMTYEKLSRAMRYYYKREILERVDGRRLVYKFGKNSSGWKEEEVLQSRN
Particulars: protein: recombinant; tags: N-terminal GST; dsDNA, one strand shown. In a few lines: as §1

Test [18] addresses CRX (Homo sapiens, UniProt O43186 1-299). The settings on record: protein: recombinant; tags: N-terminal GST; dsDNA, one strand shown. In a few lines: as §1
Test [19] concerns the target ETV1 (Homo sapiens, UniProt P50549 1-477). The settings on record: protein: recombinant; tags: N-terminal GST; dsDNA, one strand shown. An outline of the steps: as §1

Chain of ETV5 (P41161 whole entry): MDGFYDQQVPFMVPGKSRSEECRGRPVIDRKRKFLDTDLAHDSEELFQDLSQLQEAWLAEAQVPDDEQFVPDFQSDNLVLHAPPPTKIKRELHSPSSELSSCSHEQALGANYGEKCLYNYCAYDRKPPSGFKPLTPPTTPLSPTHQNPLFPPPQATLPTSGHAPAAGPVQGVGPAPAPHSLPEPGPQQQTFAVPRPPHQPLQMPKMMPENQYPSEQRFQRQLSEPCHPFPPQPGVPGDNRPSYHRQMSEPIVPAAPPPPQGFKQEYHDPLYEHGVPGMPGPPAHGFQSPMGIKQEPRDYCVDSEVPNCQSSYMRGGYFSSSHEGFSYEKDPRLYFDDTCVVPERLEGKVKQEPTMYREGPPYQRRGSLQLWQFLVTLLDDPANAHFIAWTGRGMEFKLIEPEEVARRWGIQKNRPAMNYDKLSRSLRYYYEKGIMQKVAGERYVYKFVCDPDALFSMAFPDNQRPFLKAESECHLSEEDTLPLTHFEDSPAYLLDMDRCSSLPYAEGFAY
Chain of ELF4 (Q99607 whole entry): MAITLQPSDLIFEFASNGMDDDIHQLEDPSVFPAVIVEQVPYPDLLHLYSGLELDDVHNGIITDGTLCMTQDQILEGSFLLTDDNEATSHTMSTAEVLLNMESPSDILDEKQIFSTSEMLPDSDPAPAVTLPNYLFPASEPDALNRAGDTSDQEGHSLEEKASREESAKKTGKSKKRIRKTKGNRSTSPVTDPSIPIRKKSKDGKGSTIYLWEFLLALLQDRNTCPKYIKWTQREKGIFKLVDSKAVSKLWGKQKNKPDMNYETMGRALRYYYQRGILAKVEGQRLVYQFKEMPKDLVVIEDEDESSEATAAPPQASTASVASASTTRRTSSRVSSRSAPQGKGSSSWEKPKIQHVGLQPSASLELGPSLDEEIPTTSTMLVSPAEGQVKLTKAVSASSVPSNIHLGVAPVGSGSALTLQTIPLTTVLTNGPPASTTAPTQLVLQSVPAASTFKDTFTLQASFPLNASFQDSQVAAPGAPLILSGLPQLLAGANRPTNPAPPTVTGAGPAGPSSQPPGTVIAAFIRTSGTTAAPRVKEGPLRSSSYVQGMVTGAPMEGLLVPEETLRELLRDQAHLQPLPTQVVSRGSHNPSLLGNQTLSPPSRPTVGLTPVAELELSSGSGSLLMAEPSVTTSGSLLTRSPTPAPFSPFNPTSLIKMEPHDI
Chain of CRX (O43186 whole entry): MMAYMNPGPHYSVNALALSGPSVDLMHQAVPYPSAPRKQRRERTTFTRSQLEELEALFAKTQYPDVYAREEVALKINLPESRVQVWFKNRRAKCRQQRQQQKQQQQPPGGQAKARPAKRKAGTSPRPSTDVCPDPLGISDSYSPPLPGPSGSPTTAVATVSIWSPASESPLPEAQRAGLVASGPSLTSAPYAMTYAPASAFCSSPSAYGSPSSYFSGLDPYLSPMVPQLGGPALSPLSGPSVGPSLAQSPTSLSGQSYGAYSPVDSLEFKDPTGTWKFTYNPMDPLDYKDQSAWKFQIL
Chain of ETV1 (P50549 whole entry): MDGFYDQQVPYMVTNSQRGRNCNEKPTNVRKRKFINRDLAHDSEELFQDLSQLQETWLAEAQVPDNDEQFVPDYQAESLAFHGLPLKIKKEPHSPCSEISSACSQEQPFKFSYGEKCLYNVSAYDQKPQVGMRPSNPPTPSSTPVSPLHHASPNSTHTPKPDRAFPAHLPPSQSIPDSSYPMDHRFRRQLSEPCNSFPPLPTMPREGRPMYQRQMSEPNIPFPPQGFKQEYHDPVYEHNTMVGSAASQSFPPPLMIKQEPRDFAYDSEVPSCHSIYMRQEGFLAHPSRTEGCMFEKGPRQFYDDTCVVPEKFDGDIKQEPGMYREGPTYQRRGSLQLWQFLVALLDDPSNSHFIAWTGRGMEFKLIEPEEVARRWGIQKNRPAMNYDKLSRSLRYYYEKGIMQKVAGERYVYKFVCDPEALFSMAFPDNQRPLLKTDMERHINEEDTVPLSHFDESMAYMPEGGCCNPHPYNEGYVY
Chain of HSF1 (Q00613 whole entry): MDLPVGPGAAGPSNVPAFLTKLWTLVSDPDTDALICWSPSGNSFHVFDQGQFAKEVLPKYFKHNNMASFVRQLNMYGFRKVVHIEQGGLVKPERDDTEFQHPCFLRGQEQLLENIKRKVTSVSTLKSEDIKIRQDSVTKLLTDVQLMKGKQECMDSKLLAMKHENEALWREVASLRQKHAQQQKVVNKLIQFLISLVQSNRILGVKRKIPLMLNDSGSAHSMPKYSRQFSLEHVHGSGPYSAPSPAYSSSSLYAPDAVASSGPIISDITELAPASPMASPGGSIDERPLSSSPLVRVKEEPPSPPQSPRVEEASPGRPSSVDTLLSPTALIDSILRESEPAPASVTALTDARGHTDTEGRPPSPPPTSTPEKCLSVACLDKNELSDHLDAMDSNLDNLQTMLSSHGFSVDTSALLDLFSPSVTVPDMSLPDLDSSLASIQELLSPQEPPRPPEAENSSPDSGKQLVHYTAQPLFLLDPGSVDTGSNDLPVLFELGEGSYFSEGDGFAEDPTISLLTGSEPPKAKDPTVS
Chain of ELF1 (P32519 whole entry): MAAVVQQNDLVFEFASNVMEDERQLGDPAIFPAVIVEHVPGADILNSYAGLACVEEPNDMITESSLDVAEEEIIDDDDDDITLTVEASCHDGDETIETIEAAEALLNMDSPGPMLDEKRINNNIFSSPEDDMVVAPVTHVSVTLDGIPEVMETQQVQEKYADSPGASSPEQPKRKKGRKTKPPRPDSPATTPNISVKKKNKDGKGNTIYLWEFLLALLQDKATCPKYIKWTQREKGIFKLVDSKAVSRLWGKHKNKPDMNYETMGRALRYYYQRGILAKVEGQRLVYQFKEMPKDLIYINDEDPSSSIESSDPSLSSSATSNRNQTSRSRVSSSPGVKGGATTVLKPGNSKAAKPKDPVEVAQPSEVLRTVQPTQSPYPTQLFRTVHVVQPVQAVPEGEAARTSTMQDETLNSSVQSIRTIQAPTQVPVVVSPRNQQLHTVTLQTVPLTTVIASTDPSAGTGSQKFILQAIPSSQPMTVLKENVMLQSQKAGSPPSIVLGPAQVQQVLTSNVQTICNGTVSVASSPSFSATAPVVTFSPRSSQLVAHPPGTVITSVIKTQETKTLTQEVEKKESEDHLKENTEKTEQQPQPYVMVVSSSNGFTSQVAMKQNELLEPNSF
Chain of SPIB (Q01892 whole entry): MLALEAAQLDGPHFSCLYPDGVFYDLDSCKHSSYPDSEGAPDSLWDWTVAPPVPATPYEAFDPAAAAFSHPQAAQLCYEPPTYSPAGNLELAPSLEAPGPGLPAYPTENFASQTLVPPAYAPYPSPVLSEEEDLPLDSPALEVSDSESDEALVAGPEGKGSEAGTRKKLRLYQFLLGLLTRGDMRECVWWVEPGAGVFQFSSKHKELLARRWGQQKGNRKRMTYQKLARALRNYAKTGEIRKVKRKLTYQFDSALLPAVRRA

On to TTCTGT, for which the binding signal is 1.26 fold enrichment (6-mer frequency, TF over GST control) in test [1]; 1.3 fold enrichment (6-mer frequency, TF over GST control) in test [2]; 1.3 fold enrichment (6-mer frequency, TF over GST control) in [3]; 1.27 fold enrichment (6-mer frequency, TF over GST control) in test [4]; 1.27 fold enrichment (6-mer frequency, TF over GST control) in test [5]; 1.25 fold enrichment (6-mer frequency, TF over GST control) in [6]. Also, the binding signal in test [7] was 1.37 fold enrichment (6-mer frequency, TF over GST control); in [8], 1.22 fold enrichment (6-mer frequency, TF over GST control); in [9], 1.33 fold enrichment (6-mer frequency, TF over GST control); in [10], 1.27 fold enrichment (6-mer frequency, TF over GST control); in test [11], 1.26 fold enrichment (6-mer frequency, TF over GST control); in test [12], 1.6 fold enrichment (6-mer frequency, TF over GST control). For the same sequence, the binding signal in test [13] is 1.41 fold enrichment (6-mer frequency, TF over GST control); in [14], 1.3 fold enrichment (6-mer frequency, TF over GST control); in test [15], 1.5 fold enrichment (6-mer frequency, TF over GST control); in test [16] it was 1.35 fold enrichment (6-mer frequency, TF over GST control); in [17], 1.24 fold enrichment (6-mer frequency, TF over GST control); in test [18], 1.31 fold enrichment (6-mer frequency, TF over GST control). Further, the binding signal in test [19] is 1.32 fold enrichment (6-mer frequency, TF over GST control).
